# Hits are enriched below; roughly 3% of the tested compounds scored in any of these assays.
# TrxR1 substrate: rat thioredoxin reductase 1 substrate activity. O89049. purified TrxR1 substrate turnover, NADPH consumption readout. Potency, µM (doses to about 114 µM), without a hit: at the highest dose activity change, negative = substrate turnover. actives 0.01% (n = 390,000); also: % is scaled to controls: 0 for no effect and ±100 for the full control effect; nearly all actives have a fitted effect of over 50% in size
# Target sequence (O89049 whole entry, looked up): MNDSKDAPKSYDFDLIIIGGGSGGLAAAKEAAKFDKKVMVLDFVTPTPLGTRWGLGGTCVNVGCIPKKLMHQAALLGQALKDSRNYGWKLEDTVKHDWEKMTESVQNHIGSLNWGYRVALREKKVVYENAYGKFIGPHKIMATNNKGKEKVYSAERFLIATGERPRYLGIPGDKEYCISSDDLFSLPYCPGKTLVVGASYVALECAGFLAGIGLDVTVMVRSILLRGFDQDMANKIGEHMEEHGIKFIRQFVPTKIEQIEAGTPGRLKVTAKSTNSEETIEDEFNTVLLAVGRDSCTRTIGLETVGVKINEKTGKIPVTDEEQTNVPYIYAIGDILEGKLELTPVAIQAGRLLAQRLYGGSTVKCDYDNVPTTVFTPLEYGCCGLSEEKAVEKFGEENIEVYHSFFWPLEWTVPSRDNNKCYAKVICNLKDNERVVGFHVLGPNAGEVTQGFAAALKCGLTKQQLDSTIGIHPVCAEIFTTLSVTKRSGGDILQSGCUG
#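 Rat TrxR1, dispensed at 90 nM, was prereduced with 400 uM NADPH (final) for 5 min at ~22 deg C, then incubated with compound 15 min before 400 uM selenite. A first-read NADPH fluorescence drop versus no-compound background flagged substrates.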
# A549 viability: A549 cytotoxicity, counter-screen for Nrf2 inhibitors; A549 ARE-Fluc cells, CellTiter-Fluor viability, 18-24 h; Potency, µM (highest dose often 46 µM), inactives show top-dose activity change, negative = cytotoxicity, actives largely listed as inhibitors; actives 0.16% (n = 390,000); AID 504648; also: % is scaled to controls: 0 for no effect and ±100 for the full control effect
#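 Cytotoxicity counterscreen: CellTiter-Fluor fluorescence was measured in A549 ARE_Fluc cells after 18-24 h of compound exposure in a concentration series. The subsequent BugLite luminescent read reports ARE-luciferase activity.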
# TrxR1 inh: blocks rat thioredoxin reductase 1; Potency, µM (doses to about 114 µM), for inactives: top-dose activity change, negative = inhibition, most hits filed as inhibitors; recombinant rTrxR1, NADPH fluorescence consumption, selenite substrate; actives 1% (n = 390,000); also: % is scaled to controls: 0 for no effect and ±100 for the full control effect; nearly all actives have a fitted effect of over 65% in size
#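 Rat TrxR1 (90 nM in the dispensed reagent) was pre-reduced with 400 uM NADPH for 5 min at room temperature, then incubated with compound for 15 min. After 400 uM selenite was added, NADPH fluorescence (Ex 340/Em 450 nm) was followed for 8 min.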
# Nrf2 block: blocks Nrf2 signaling | A549 ARE-Fluc reporter, luciferase luminescence, 18-24 h | Potency, µM (top dose mostly 46 µM), for the others: top-dose activity change, negative = inhibition, most hits filed as inhibitors | actives 2.1% (n = 360,000) | AID 504444; also: % is scaled to controls: 0 for no effect and ±100 for the full control effect; nearly all actives have a fitted effect of over 60% in size
#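 In this cell-based qHTS, ARE-driven firefly luciferase in A549 cells reports Nrf2 activity; the luminescent signal after BugLite lysis is the measured value, with a prior CellTiter-Fluor read for cell health.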
# GALK inhibitor: galactokinase (human) inhibition; P51570; actives 0.007% (n = 270,000); Potency, µM (highest dose often 57.5 µM), without a hit: at the highest dose activity change, negative = inhibition, actives largely listed as inhibitors; Purified GALK, Kinase-Glo residual ATP luminescence; also: % is scaled to controls: 0 for no effect and ±100 for the full control effect
#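 GALK at 5 nM final was combined with compound, 35 uM ATP and 100 uM galactose in HEPES pH8.0 with MgCl2 and DTT. The reaction ran one hour at room temperature before luminescent ATP detection.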
# Nrf2 ARE act: Nrf2 pathway activation; AREc32 ARE-luciferase reporter (MCF7-derived line), luminescence, 24 h; Potency, µM (series often up to 46.1 µM), without a hit: top-dose activation, usual class: activators; actives 0.31% (n = 410,000); also: % of control where 0% means no effect; nearly all actives have a fitted effect of over 65% in size
#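 AREc32 cells carrying an ARE-driven firefly luciferase, 1000 cells/well in OPTI-MEM with 5% FBS, dosed after overnight attachment and incubated 24 hr at 37 deg C. Steady-Glo luminescence read after 30 min at RT.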
# * hit, by the source's call; ? = inconclusive; / = no result shown; [ ] = dose if it differs, or a comment. Calls follow the shape of the dose curve; as a rule, active = well fitted curve in the direction sought with a large enough effect; inconclusive = small, poorly fitted or top-dose-only effect, or another doubt; inactive = no such curve, though single readings can be large; an effect the other way counts as inactive or inconclusive. Potency is read from the fitted curve at half-maximal effect.
SMILES,TrxR1 substrate,A549 viability,TrxR1 inh,Nrf2 block,GALK inhibitor,Nrf2 ARE act
Cc1ccc2cc3c(NC(=O)c4ccco4)nn(C)c3nc2c1,5%,2%,?,?,-1%,3.2µM*
CCc1ccc(NC(=O)C(C)OC(=O)C2CCC(=O)N2)cc1 (centres undefined),4%[57.1 µM],-2%,8%[57.1 µM],3%,0%,3%
CCOc1ccc(CCNC(=O)CN2C(=O)COc3ccc(S(=O)(=O)N(CC)CC)cc32)cc1,-18%,-4%,-19%,23µM*,/,2%
Cc1csc(-c2coc3cc(O)cc(C)c3c2=O)n1,-2%[57.1 µM],1%,?,?,5%,10µM*
COc1ccc(C(=O)n2nnc3ccccc32)cc1Br,7%,0%,4µM*,5%,0%,0%
CCc1ccc2oc(-c3cc(NC(=O)c4cccnc4)cc(C)c3O)nc2c1,-4%,3%,17%,?,/,0%
Cc1ccc(Cn2ccnc2SCC(=O)NCc2ccc(F)cc2)cc1,2%[57.1 µM],-7%,14%[57.1 µM],/,/,0%
CCNC(=O)N1CCN(/[N+]([O-])=N/Oc2ccc([N+](=O)[O-])cc2[N+](=O)[O-])CC1,-7%,/,14µM*,/,/,/
c1coc(-c2nc3c([nH]2)CCc2nonc2-3)c1,12%,-9%,22µM*,2%,-2%,1%
Cc1ccc(S(=O)(=O)/N=C2/C=C(Sc3ncn[nH]3)C(=O)c3ccccc32)c(C)c1,/,/,/,/,1%,/
CC(=O)Nc1ccc(C(=O)/C=C/c2ccco2)cc1,-11%,-1%,45µM*,22%,-3%,?
Cc1ccc(NC(=O)CN2C(=O)N/C(=C/c3ccc(C)o3)C2=O)cc1,-7%,9%,?,2%,/,7%
CCOc1ccccc1NC(=O)CCCc1nc(-c2ccccc2Cl)no1,-3%,0%,8%,-18%,/,0%
Cc1cc(N2CCN(C)CC2)nc2ccc(NC(=O)Nc3cccc(Cl)c3)cc12,24%,?,28%,-18%,/,4%
CCCCN(CC)S(=O)(=O)c1ccc(C(=O)Nc2nnc(CSC)o2)cc1,-6%,-21%,0%,?,3%,-2%
COc1cc(C(=O)N(CCCN(C)C)c2nc3c(OC)cccc3s2)cc(OC)c1OC,-10%,-1%,-10%,?,/,7%
Cc1cccc(N=Nc2ccc(O)c3ncccc23)c1,-4%,-27%,10%,?,0%,?
CC1(C2CC2)NC(=O)N(CC(=O)N2CCN(c3cccc(C(F)(F)F)c3)CC2)C1=O (centres undefined),11%[57.1 µM],-20%,17%[57.1 µM],12µM*,/,0%
COc1ccc2cc(C(C)C(=O)Nc3cccc(S(=O)(=O)N(C)C)c3)ccc2c1 (centres undefined),4%[0.0914 µM],-21%,22%[57.1 µM],16µM*,3%,4%
O=C(Nc1nc2ccccc2n1CCN1CCOCC1)c1ccc(COc2ccccc2Br)o1,4%[57.1 µM],-16%,11%[57.1 µM],13µM*,1%,3%
CCOc1ccc(-c2nn(CC(=O)NC3CCCC3)c3c2cnc2ccc(F)cc23)cc1,1%[57.1 µM],2%,14%[57.1 µM],?,/,6%
CCC1Oc2ccc(C)cc2N(CC(=O)N(Cc2ccc(C)o2)C2CCCC2)C1=O (centres undefined),-1%,-8%,25µM*,?,-3%,26%
Cc1ccccc1CN1CCNC(=O)C1CC(=O)O (centres undefined),5%,-6%,71µM*,1%,1%,0%
COCCNC(=O)C(c1ccncc1)N(C(=O)c1sc(C)nc1C)c1cccc(C)c1 (centres undefined),2%,6%,11%,7%,8%,0%
NC(=O)CN1CCCN(S(=O)(=O)c2ccc(Br)cc2)CC1,16%,-1%,20µM*,-12%,1%,0%
SMILES,TrxR1 substrate,A549 viability,TrxR1 inh,Nrf2 block,GALK inhibitor,Nrf2 ARE act
CC(Oc1ccc(Br)cc1Cl)C(=O)Nc1ccncc1 (centres undefined),-5%,0%,-3%,21µM*,2%,-1%
CCCCCCN1C=C/C(=C\C=C(C#N)C#N)c2ccccc21,-1%,6.5µM*,-20%,18µM*,7%,-1%
CN1C(=O)CC(c2ccco2)Sc2ccccc21 (centres undefined),-8%,0%,56µM*,11%,0%,?
CCS(=O)(=O)c1cc([N+](=O)[O-])c(Sc2ccccc2NC(C)=O)s1,10%[57.1 µM],-19%,8.9µM*,?,/,-1%
O=S(=O)(NCC(c1cccs1)S(=O)(=O)c1ccccc1)c1ccc(F)c(C(F)(F)F)c1 (centres undefined),-11%[57.1 µM],12%,-6%[57.1 µM],/,/,9%
Cc1ccc(S(=O)(=O)NC2CCCCCCC2)cc1,0%,-2%,23%,-14%,9%,0%
Cc1nnc(Cc2ccccc2)c2n[nH]c(C)c12,/,/,/,/,/,-1%
Cn1ncc2c(O/N=C(\N)c3ccc(C(F)(F)F)cc3)ncnc21,-12%,?,-11%,18µM*,/,-4%
CCc1nn(CC(=O)NC2CC2)c(=O)c2cc3c(OC)cccc3n12,48%,-3%,26%,14%,/,0%
O=C(NCc1ccccc1Cl)c1ccc(CS(=O)(=O)c2ccc(Br)cc2)o1,-1%,?,-1%,23µM*,/,6%
Cc1nc(-n2nc(C)c(Cc3ccc4c(c3)OCO4)c2C)sc1C(=O)Nc1cccc(Cl)c1,-18%,7%,-18%,-30%,/,-1%
CCN1C(=O)Nc2cccc3cccc1c23,-1%,2%,2%,8.2µM*,/,?
CCNc1nc(Oc2ccc(OCC(=O)OC)nn2)nc(N2CCOCC2)n1,2%,-5%,23%,6%,/,0%
COc1ccc(NC(=O)c2ccc3c(c2)N(Cc2cccc(Cl)c2)C(=O)c2ccccc2S3(=O)=O)cc1Cl,3%,1%,18%,12%,/,0%
COc1ccc(Cl)cc1NC(=O)c1cnccn1,-1%,1%,6%,-13%,0%,13µM*
CCOc1ccc(S(=O)(=O)N2CCN(C(=O)COc3ccc(Br)cc3)CC2)cc1,-3%,?,12%,16µM*,/,4%
C=CCN(C)CCCCCCOc1ccc(C(=O)c2ccc(Br)cc2)c(F)c1,6%,/,-2%,/,/,/
CC(=O)Nc1ccc(Sc2ccc([N+](=O)[O-])o2)cc1,-1%,-11%,4.5µM*,11%,/,?
COc1cc(-c2ccno2)ccc1S(=O)(=O)N1CCN(c2cccc(Cl)c2)CC1,3%[57.1 µM],-2%,15%[57.1 µM],/,/,0%
